Screens: PubChem, several laboratories
Shown are actives, neighbours in structure and some others; about 2.8% of the full set was active somewhere.
CF NFkB block – inhibitors of cystic fibrosis induced NF-kB | KKLEB NF-kB-GFP reporter, PAF-induced, GFP fluorescence overnight | inhibition, % at 5 µM | hit rate 0.86% among 360,000;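 active means at least 50% inhibition at 5 µM, scaled per plate between neutral and stimulator controls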;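 further: PAF is a Pseudomonas aeruginosa culture filtrate used as stimulus; plate controls were PAF-stimulated DMSO wells for no effect and unstimulated DMSO wells for full effect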
MITF TRPM1 inh – reduces MITF-dependent TRPM1 promoter luciferase signal; SK-MEL-5 TRPM1 promoter luciferase, 24 h; inhibition, % at 12.5 µM; hit rate 0.83% among 330,000; AID 488899;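 active means mean inhibition across replicates of 60% or more, whatever share of single replicates reaches that level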
Peg3 promoter – Peg3 promoter activity inhibition; inhibition, % at 20 µM; hit rate 1.7% among 360,000; HeLa PEG-Prom luciferase reporter, luminescence, overnight;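 active means inhibition of at least 50% at 20 µM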
KKLEB tox – counter-screen for CF NF-kB inhibitors: cytotoxicity. KKLEB CF airway cells viability, ATPlite luminescence, overnight; stronger effect = lower value; cells stimulated with P. aeruginosa culture filtrate. activity change (cytotoxicity), % at 5 µM. hit rate 0.36% among 360,000;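 active means corrected activity change at or below -50% at 5 µM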
HIF-2a block – inhibitors of HIF-2a. hit rate 0.72% among 360,000. inhibition, % at 18.8 µM. 786-0 RCC cells HIF-2a reporter, luciferase luminescence, overnight;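 active means inhibition of the luminescence signal of 40% or more relative to plate controls, in a single-dose primary screen at 18.75 µM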
Shn3 3UTR inh – inhibitors of Schnurri-3 3'UTR reporter in osteoblasts; hit rate 0.52% among 360,000; AID 588674; inhibition, % at 12.5 µM; Clone20 osteoblast Shn3 3'UTR firefly luciferase, 24 h;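 active means mean inhibition of at least 75% with every replicate also reaching 75%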;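 further: 0% = median of neutral control wells and 100% = pilot-screen positive control compound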
* hit, by the source's call; / = no result given.

SMILES | CF NFkB block | MITF TRPM1 inh | Peg3 promoter | KKLEB tox | HIF-2a block | Shn3 3UTR inh
COc1cc2c(c(OC)c1OC)-c1ccc(OC)c(=O)cc1C(NC(=O)c1ccccc1)CC2 (stereo not given) | 45.3 | 33.2 | -49.6 | -2.9 | 23.1 | -0.3
O=C(NC1(C(F)(F)F)NC(=O)N(c2ccc(F)cc2)C1=O)c1cccs1 (stereo not given) | 24.1 | 6.2 | 2.6 | -13.0 | 11.4 | -14.4
CCN(c1ccc(OC)cc1)S(=O)(=O)c1ccc2c(c1)CC(C)N2C(=O)C1CC1 (stereo not given) | 20.4 | 9.8 | 4.9 | -10.5 | -22.5 | 52.0
COc1cccc(-c2nn(C)c3sc(C(=O)N4CCN(c5ccccn5)CC4)cc23)c1 | 6.0 | 36.7 | 56.5* | -4.8 | -6.6 | 73.3
CC(C)=CCc1c(O)c(CC=C(C)C)c2c(c1O)C(=O)CC(c1ccc(O)cc1)O2 (stereo not given) | 26.8 | -8.7 | 5.6 | -8.4 | -34.0 | 10.6
Cc1ccc2sc(N(CCCN(C)C)C(=O)c3ccc(Br)s3)nc2c1C | 18.8 | -20.4 | 62.5* | -2.4 | -10.7 | -4.4
CCC1(C)Cc2c(sc3nnn(CC(=O)Nc4cccc5ccccc45)c(=O)c23)CO1 (stereo not given) | -16.3 | 1.5 | 56.5* | 4.9 | 9.0 | 12.2
COc1ccc(C(=O)Oc2c(CN3CCOCC3)cc(Cl)c3cccnc23)cc1 | 10.0 | 7.6 | 28.1 | -1.7 | 19.2 | 19.3
CCN1CCCC1CNC(=O)c1ccc2c(c1)NC(=O)/C(=C\c1ccc(C)cc1)S2 (stereo not given) | 9.5 | 80.8* | 102.5* | -13.1 | -2.3 | -9.9
C[C@]12C=CC(=O)C=C1CC[C@@H]1[C@@H]2[C@@H](O)C[C@@]2(C)[C@H]1CC[C@]2(O)C(=O)COC(=O)CCC(=O)NCCc1ccc(O)cc1 | 80.3* | / | -22.9 | 34.3 | 13.3 | -30.4
CC(=O)Nc1cccc(-c2csc(Nc3ccccn3)n2)c1 | -10.3 | -38.5 | -203.1 | 12.4 | -239.7 | -42.7
C/C(=N\NC(=O)c1cc(-c2cccs2)nc2ccccc12)c1ccccn1 | -39.0 | 88.2* | 45.5 | -4.4 | -5.5 | 93.7*
O=C(Oc1c(CN2CCOCC2)cc(Cl)c2cccnc12)c1ccc(F)cc1 | 2.9 | 64.5* | 40.4 | 11.8 | 28.4 | 60.4
CC(=O)NS(=O)(=O)c1ccc(NC(=O)c2ccc(S(=O)(=O)N3CCCC3)cc2)cc1 | 32.0 | 5.7 | 13.6 | -17.5 | -0.8 | 16.6
C[C@H](CO)N1C[C@H](C)[C@@H](CN(C)S(=O)(=O)c2cccs2)Oc2ccc(NC(=O)Nc3ccc(C(F)(F)F)cc3)cc2C1=O | 14.0 | 6.9 | 39.5 | -16.6 | 17.2 | 45.4
CCCN(CCC)C(=O)CSc1nc2ccccc2c(=O)n1CC1COc2ccccc2O1 (stereo not given) | -13.7 | 6.8 | 51.1* | -11.2 | 14.2 | 2.1
CCNC(=O)N(C)c1c(CC)nc2ccc(C(=O)Nc3cccc(OCC(=O)N(C)C)c3)cn12 | -2.2 | / | 6.9 | -0.4 | 6.4 | -3.2
CC(C)C[C@@H](CN1CCC[C@@H]1CN1C(=S)NC[C@@H]1Cc1ccc(O)cc1)N1C[C@H](Cc2ccc(O)cc2)N(CC2CCCCCC2)C1=S | 28.7 | / | 79.8* | -1.7 | -31.4 | -3.2
Cc1cc(O)c(C(C[N+](=O)[O-])c2ccc(Cl)cc2)c(=O)o1 (stereo not given) | -4.9 | -2.2 | 11.1 | 11.3 | 4.7 | -0.9
CCOC(=O)c1cn(CC(=O)Nc2cccc(Cl)c2)nn1 | -0.8 | 1.9 | 16.5 | 10.9 | 9.2 | -5.1
CCCN(CC(=O)Nc1ccccc1C)C(=O)Cc1coc2cc(C)ccc12 | -2.6 | -6.7 | 11.8 | 18.3 | 7.3 | -16.0
COc1ccc(/C=C(/C(=O)c2cccs2)N2C=CC=CC2=C(C#N)C#N)cc1 | 28.8 | 46.1 | 93.5* | -22.4 | 1.3 | 66.6
COc1ccc(Cc2nnc(SC(C)C(=O)Nc3ccc(F)cc3Cl)o2)cc1 (stereo not given) | -9.5 | 9.0 | 8.8 | 15.2 | 1.9 | -20.1
Cn1c(-c2ccccc2)c(C(=O)CCl)c2ccccc21 | 97.8* | 92.4* | 54.7* | -86.4* | 27.9 | 59.8
Oc1c(CN2CCCCC2)cc(COCc2ccccc2)c2cccnc12 | 12.7 | 88.0* | 76.0* | -5.5 | -10.0 | 92.1*
SMILES | CF NFkB block | MITF TRPM1 inh | Peg3 promoter | KKLEB tox | HIF-2a block | Shn3 3UTR inh
CCC(C)c1ccccc1N1CC(C(=O)NCCCn2nc(C)cc2C)CC1=O (stereo not given) | 16.3 | 5.4 | 7.4 | -11.2 | 9.9 | 1.1
COc1cccc(NC(=S)N(CCCN2CCCC2)Cc2cccn2Cc2ccc(Cl)cc2)c1 | 15.8 | -30.7 | -0.1 | -3.1 | -20.8 | -10.3
CN(C)S(=O)(=O)c1cccc(NC(=O)COC(=O)c2ccc3ccccc3n2)c1 | -25.5 | / | 12.2 | 15.8 | 20.8 | 9.9
COC(=O)c1ccccc1C(=O)N1CCC(CCC(=O)NC2CC2)CC1 | -33.8 | 3.4 | -9.5 | 9.3 | 0.1 | -9.9
CC(=O)Nc1ccc(S(=O)(=O)NC(C)C(=O)NCC(c2ccco2)N2CCCCC2)cc1 (stereo not given) | -10.4 | / | 4.4 | 6.0 | 13.8 | 14.5
CC(Cl)C(=O)NC(=O)NC12CC3CC(CC(C3)C1)C2 (stereo not given) | -35.9 | -3.1 | 29.0 | 1.5 | 4.0 | 5.9
O=C(CCl)N1CCN2C(=O)c3ccccc3C12c1ccc(Cl)cc1 (stereo not given) | 18.7 | 55.5 | 87.5* | 1.4 | 19.6 | -11.3
